Screening data from PubChem BioAssay.
HPGD block – HPGD (human) dehydrogenase inhibition; AID 894; P15428; Potency, µM, without a hit: at the top dose activity change, negative = inhibition, actives largely listed as inhibitors; purified HPGD, NADH fluorescence kinetic, PGE2 substrate; hit rate 4.3% among 150,000; further: potency means the concentration at half of the fitted maximal effect
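NADH formation kinetics: reaction with 30 uM PGE2 and 1 mM NAD+ (final), 20 nM enzyme, Tris-HCl pH 8 with Tween 20, after 15 min compound preincubation at room temperature. Fluorescence change, last versus first of five reads.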
IMPase cell inh – IMPase inhibition in cells; P97697; CHO-M1 cells, IP1 accumulation, HTRF TR-FRET ratio; inhibition (IP1 accumulation), % at 46.1 µM; 120,000 tested, under 10 active; AID 901; active means well fitted curve in the direction sought with a large enough effect in the signal ratio, not every such curve was filed as active; inconclusive means small, poorly fitted or top-dose-only effect, or a change in a side signal; inactive means no such curve, though single readings can be large or run the other way; the % refers to the signal ratio;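 further: cells stimulated with carbachol in lithium chloride buffer; plate controls were DMSO basal wells for no effect and reference inhibitor wells for full effect; higher means more IMPase inhibition seen as more IP1 and lower FRET ratio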
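CHO-M1, 2000 cells/well, cultured 16–30 h; cpd up to 46 uM; carbachol (50 uM solution, stimulation buffer w/ 50 mM LiCl, pH 7.4), 30 min 37C; IP-One TR-FRET, 10 min RT; Ex 320/Em 665, 620; Hill-fit AC50.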
PNC inhibitor – blocks assembly of the perinucleolar compartment | PC3M PTB-GFP, PNC prevalence imaging, 16 h; stronger effect = lower value | activity change (PNC), negative = inhibition, % at 10 µM | hit rate 3.1% among 140,000 | AID 2417;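 active means readout at or below -70, meaning at least 70% loss of cells showing the perinucleolar compartment, a nuclear body marking cancer cells; inconclusive means readout between -30 and a set limit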;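 further: plate controls were DMSO wells for no effect and camptothecin positive control wells for full effect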
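PC3M cells stably expressing PTB-GFP, 750–1000 cells/well, treated 16 h at 37 °C with compound (23 nl of library stock), in duplicate. After paraformaldehyde fixation and Hoechst stain, imaged at 20x; PNC prevalence scored by image analysis.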
ALDH1A1 block – blocks purified human ALDH1A1 activity. P00352. Purified ALDH1A1, NADH fluorescence, propionaldehyde substrate. Potency, µM (top dose mostly 75.3 µM), for inactives: at the top dose activity, negative = inhibition, most hits filed as inhibitors. hit rate 7.3% among 220,000;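 further: potency means the concentration at half of the fitted maximal effect; plate controls were no enzyme wells and a reference inhibitor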
Target sequence (P00352 whole entry, looked up): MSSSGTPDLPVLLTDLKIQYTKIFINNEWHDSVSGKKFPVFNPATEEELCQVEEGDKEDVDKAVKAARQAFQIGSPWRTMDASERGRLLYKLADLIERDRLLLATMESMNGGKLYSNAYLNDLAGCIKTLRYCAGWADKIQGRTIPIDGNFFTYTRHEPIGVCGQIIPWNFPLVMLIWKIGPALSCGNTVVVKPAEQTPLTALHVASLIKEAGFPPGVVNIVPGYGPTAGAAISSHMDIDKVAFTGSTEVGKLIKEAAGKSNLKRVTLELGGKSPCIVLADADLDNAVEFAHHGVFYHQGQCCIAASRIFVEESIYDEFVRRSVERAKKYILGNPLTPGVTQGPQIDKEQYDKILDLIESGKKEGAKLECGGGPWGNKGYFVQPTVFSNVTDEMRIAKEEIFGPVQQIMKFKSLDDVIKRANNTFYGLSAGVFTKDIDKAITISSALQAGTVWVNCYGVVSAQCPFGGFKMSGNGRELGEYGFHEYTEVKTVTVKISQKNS
IMPase Li inh – membrane-permeable IMPase blocker, potentiated with lithium | Potency, µM (titrated, usually from 59.4 µM), for the others: at the highest dose activity, negative = IMPase inhibition, most hits filed as inhibitors | CHO-M1 cells, IP1 TR-FRET (IP-One), carbachol + lithium | hit rate 0.35% among 210,000; active means well fitted inhibition curve with a large enough effect; inconclusive means small, poorly fitted or top-dose-only effect; inactive means no such curve, though single readings can be large or run the other way;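 further: IP1 builds up when IMPase is blocked and the TR-FRET signal falls; potency means the concentration at half of the fitted maximal effect; plate controls were basal vehicle for no effect and high inhibitor control for full effect; nearly all actives have a fitted effect of over 50% in size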
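CHO cells stably expressing M1 receptor (2000/well) were cultured 16–30 h, then exposed to compounds with a small lithium addition for 30 min at 37C. IP1 was measured by TR-FRET competition; AC50 from Hill fits.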
* = called active by the depositor; [ ] = remark or other dose. A selection: hits, their analogues and other compounds. The true share with any hit is near 11%. Unless noted, the call rests on the fitted dose curve; in most records, active means well fitted inhibition curve with a large enough effect (not every such curve was filed as active); inconclusive means small, poorly fitted or top-dose-only effect, or another doubt; inactive means no such curve, though single readings can be large or run the other way. Unless noted, on the % scale 0 is the no-effect control and ±100 the full control effect.

Screening N#CC1=C(N)SC(N)=C(C#N)C1CCC1CCCCC1 returned HPGD block 15.8µM*, IMPase cell inh -8.4, PNC inhibitor -27.8, ALDH1A1 block 14.1µM* and IMPase Li inh 13.0%[38.3 µM].
`C=CCOC(=O)C(=O)/C=C/c1csc2ccccc12` gave ALDH1A1 block 10µM* and IMPase Li inh 11.3%.
`CCOC(=O)c1c(NC(=O)CC2Nc3ccccc3NC2=O)sc(C)c1C` (configuration not stated) gave HPGD block -6.9%, IMPase cell inh 6.7, PNC inhibitor 49.0, ALDH1A1 block 8.8% and IMPase Li inh 9.5%.
`O=S(=O)(Nc1cccc(S(=O)(=O)N2CCCCCC2)c1)c1ccccc1` gave ALDH1A1 block 2µM* and IMPase Li inh 7.0%.
`O=C(OCn1ncc(Br)c(Br)c1=O)c1ccc(F)cc1` gave HPGD block 22.4µM*, IMPase cell inh inconclusive, PNC inhibitor -10.3, ALDH1A1 block 0.0891µM* and IMPase Li inh 7.08µM*.
For O=C(NCc1ccco1)/C(=C/c1ccco1)NC(=O)c1ccc(Br)o1 the results were HPGD block -11.8%, IMPase cell inh -1.3, PNC inhibitor 1.4, ALDH1A1 block inconclusive and IMPase Li inh -3.4%.
Cc1cccc(NC(=O)CN2C(=O)N/C(=C/c3ccc(C)o3)C2=O)c1 was read as HPGD block -24.1%, IMPase cell inh -3.9, PNC inhibitor -1.4, ALDH1A1 block 10µM* and IMPase Li inh -5.0%.
`COc1ccc(S(=O)(=O)N2CCCCC2)cc1NC(=O)c1ccc([N+](=O)[O-])o1` gave ALDH1A1 block 3.16µM* and IMPase Li inh 8.8%.
`O=C(C1CCC(CNc2c(N3CCCCC3)c(=O)c2=O)CC1)N1CCN(C2CCCCC2)CC1` (configuration not stated) gave ALDH1A1 block -2.6%.
For Cc1cc(/C=N/O)c(C)n1-c1ccc(Br)cc1 the results were HPGD block inconclusive, PNC inhibitor 35.7, ALDH1A1 block 8.91µM* and IMPase Li inh 9.3%.
CC(=O)N(CCN(C(C)=O)c1ccccc1)c1ccccc1 was read as HPGD block -9.2%, IMPase cell inh -1.0, PNC inhibitor inconclusive, ALDH1A1 block 2.2% and IMPase Li inh 26.8%[38.3 µM].
`Cc1cccc(NC(=O)CCS(=O)(=O)c2cccc3nsnc23)c1C` gave HPGD block inconclusive, IMPase cell inh 2.2, PNC inhibitor 40.4, ALDH1A1 block 25.1µM* and IMPase Li inh -1.9%[38.3 µM].
`COc1cc(C)c2c(=O)cc(-c3ccccc3)oc2c1` gave HPGD block -23.2%, ALDH1A1 block -1.5% and IMPase Li inh 1.9%.
For CC(=O)Nc1cccc(NC(=O)c2cc(-c3cccnc3)nc3ccc(Br)cc23)c1 the results were HPGD block -17.8%, IMPase cell inh -19.6, PNC inhibitor 38.8, ALDH1A1 block -2.3% and IMPase Li inh 11.2µM*.
`C[C@@H](C(=O)O)c1ccc(C[C@@H]2CCCC2=O)cc1` gave IMPase cell inh 2.7.
CCOC(=O)N1CCC(NC(=O)C2CCN(C(=O)N3CC(C)Oc4ccc(C)cc43)CC2)CC1 (configuration not stated) was read as HPGD block -10.6%, IMPase cell inh -4.5, PNC inhibitor inconclusive, ALDH1A1 block 7.94µM* and IMPase Li inh -13.8%[38.3 µM].
`FC(F)(F)c1cc(-c2ccco2)nc(N2CCN(Cc3ccccc3)CC2)n1` gave HPGD block -19.4%, IMPase cell inh 10.7, PNC inhibitor 69.8, ALDH1A1 block 22.4µM* and IMPase Li inh 7.0%[38.3 µM].
`C[C@@H](C[C@H](N)C(=O)O)C(=O)O` gave HPGD block -0.3%, ALDH1A1 block 5.4% and IMPase Li inh 2.2%.
Screening CCc1ccc(NC(=O)CSc2nc(C)c(C(=O)Nc3ccccc3)c(-c3ccc(OC)c(OC)c3)c2C#N)cc1 returned IMPase cell inh -18.5.
Screening CC(C)NC(=O)c1cc(-c2ccco2)nn1-c1ccc(Cl)cc1 returned HPGD block inconclusive, IMPase cell inh -9.4, PNC inhibitor 59.2, ALDH1A1 block 28.2µM* and IMPase Li inh -5.7%[38.3 µM].
`CCOC(=O)N1CCC(NC(=O)c2ccc(CS(=O)(=O)c3ccccc3C)o2)CC1` gave HPGD block -17.6%, IMPase cell inh 2.3, PNC inhibitor -7.8, ALDH1A1 block 11.2µM* and IMPase Li inh -3.6%[38.3 µM].
`CC1=C(C(=O)Nc2ccc(C)cc2C)C(c2cccs2)NC(=S)N1` (configuration not stated) gave HPGD block -7.4%, IMPase cell inh 1.6[1.84 µM], PNC inhibitor -17.7, ALDH1A1 block inconclusive and IMPase Li inh 15.0%[38.3 µM].
For CCOC(=O)NC(Nc1ccc(S(N)(=O)=O)cc1)(C(=O)OCC)C(F)(F)F (configuration not stated) the results were HPGD block -14.3%, IMPase cell inh 12.0, PNC inhibitor 2.6, ALDH1A1 block 8.4% and IMPase Li inh -5.2%[38.3 µM].
`O=C(CN1CCC(c2nc3ccccc3s2)CC1)N1CCCCC1` gave ALDH1A1 block inconclusive and IMPase Li inh 9.6%.
For CCCCCCOc1ccc(/C=C/C(=O)Nc2sc3c(c2C(=O)OC)CCC3)cc1OC the results were IMPase cell inh -3.5.
Screening Cc1cccn2c(=O)c(/C=C(\C#N)c3nc4ccccc4n3C)c(Oc3ccc(Br)cc3)nc12 returned IMPase cell inh 8.2.
Screening OCCC1CN(Cc2cccc3nonc23)CCN1C1CCCCC1 (configuration not stated) returned ALDH1A1 block -13.7%.
`c1ccc(-c2csc(Nc3ccc4c(c3)OCCO4)n2)cc1` gave HPGD block -20.8%, IMPase cell inh -8.6, PNC inhibitor -5.5, ALDH1A1 block 23.8µM* and IMPase Li inh -2.7%[38.3 µM].
`C=CCSC1=N/C(=C\c2cc(OCC)c(OC(C)=O)c([N+](=O)[O-])c2)C(=O)S1` gave HPGD block 6.31µM*, PNC inhibitor -116.4*, ALDH1A1 block 0.3% and IMPase Li inh -0.4%.
`O=c1c(-c2cc(F)cc(F)c2)nc2cncnc2n1-c1ccccc1` gave ALDH1A1 block 12.6% and IMPase Li inh -5.6%.
O=C(CSc1nnc(SCc2cccc3ccccc23)s1)N/N=C/c1c[nH]c2ccccc12 was read as HPGD block -9.4%, IMPase cell inh -1.3, PNC inhibitor 9.4, ALDH1A1 block 14.1µM* and IMPase Li inh 1.5%.
